Source: the supplement of paper PMC11732987, “Enantioselective OTUD7B fragment discovery through chemoproteomics screening and high-throughput optimisation” (Communications Chemistry, 2025)

target: USP14 (UniProt P54578); assay: log2 ratio of Biotin-Ahx-Ub-VS probe labelling (fragment/DMSO); higher = less target engagement (more negative = stronger competition), active = hit call of the paper (q ≤ 0.05, log2 ratio ≤ -1); conditions: compound concentration: 200 uM; treatment time: 3 h
Procedure: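 Competitive ABPP in HEK293T cell lysate. Lysates were treated with each chloroacetamide fragment at 200 µM for 3 h, then with Biotin-Ahx-Ub-VS (0.5 µM, 1 h), NeutrAvidin-enriched and analysed by diaPASEF LC-MS/MS. Protein LFQ was median-normalised; average log2 ratio is fragment/DMSO from an unpaired t-test (n=3 treated, n=44 DMSO). Hits: q ≤ 0.05, log2 ratio ≤ -1, unique peptides ≥ 2.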

Sequence of USP14 (P54578 whole entry, the tested form may be a part): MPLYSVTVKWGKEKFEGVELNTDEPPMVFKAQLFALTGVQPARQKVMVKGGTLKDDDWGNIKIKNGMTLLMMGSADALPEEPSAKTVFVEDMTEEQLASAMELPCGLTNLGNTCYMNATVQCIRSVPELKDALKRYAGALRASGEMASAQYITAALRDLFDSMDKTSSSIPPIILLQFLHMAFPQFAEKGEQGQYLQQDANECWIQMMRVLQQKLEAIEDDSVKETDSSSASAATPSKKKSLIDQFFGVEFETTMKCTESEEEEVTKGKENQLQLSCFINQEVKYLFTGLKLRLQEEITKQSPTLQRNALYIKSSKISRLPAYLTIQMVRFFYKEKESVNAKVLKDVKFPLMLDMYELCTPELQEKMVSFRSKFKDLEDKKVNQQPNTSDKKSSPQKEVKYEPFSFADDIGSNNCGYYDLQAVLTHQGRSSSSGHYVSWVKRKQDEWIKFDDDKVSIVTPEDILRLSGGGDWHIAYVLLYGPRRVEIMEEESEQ

log2 ratio of Biotin-Ahx-Ub-VS probe labelling, inactive:
CCN(Cc1ccc(C#N)cc1F)C(=O)CCl -0.392
O=C(CCl)N1CC=C(c2c[nH]c3ccccc23)CC1 -0.573
O=C(CCl)N1CCOC2(CCC2)CC1 -0.247
Cl.Cn1nc2c(c1CNC(=O)CCl)CCCC2 -0.00316
Cc1ccc(N(CCC#N)C(=O)CCl)cc1C -0.623
O=C(CCl)Nc1cc2c(cc1Cl)OCCCO2 0.135
Cl.O=C(CCl)N1CCC(n2nc3ccccc3n2)CC1 -0.545
O=C(CCl)N1CCC(c2noc3cc(F)ccc23)CC1 -0.337
O=C(CCl)N1c2ccccc2NC(=O)C12CCCC2 -0.661
Cl.O=C(CCl)N1CCn2cncc2C1 -0.259
Cl.Cn1cnc2cc(CNC(=O)CCl)ccc21 -0.222
CC1CCc2onc(CNC(=O)CCl)c2C1 (stereo not given) 0.328
CCN(C(=O)CCl)C1CCCCC1 -0.0238
O=C(CCl)NCc1ccc(N2CCOCC2)c(F)c1 0.1
O=C(CCl)Nc1cccc2ncccc12 0.338
Cc1ccc2nnc(CNC(=O)CCl)n2c1 0.17
O=C(CCl)Nc1nc(-c2cccs2)cs1 0.15
O=C(CCl)NCc1cccc(N2CCCC2=O)c1 -0.0996
Cl.O=C(CCl)NCc1cc2c(nc1O)CCCC2 -0.12
Cc1ccc(-c2nnc(C)[nH]2)c(NC(=O)CCl)c1 -0.203
Cl.O=C(CCl)N1CC(c2ccc(Br)cn2)C1 -0.592
CC1CN(c2ccc(NC(=O)CCl)cc2)CC(C)O1 (stereo not given) -0.0454
O=C(CCl)N1CCc2nc[nH]c2C1c1ccc(Cl)cc1 (stereo not given) -0.69
Cc1ccc(N2CCC(NC(=O)CCl)C2=O)cc1 (stereo not given) -0.0106
Cc1cccc(NC(=O)[C@@H]2CCCN2C(=O)CCl)n1 -0.519
O=C(CCl)N1CCOCC1C1CC1 (stereo not given) -0.212
Cc1ccn2cc(CNC(=O)CCl)nc2c1.Cl 0.000672
CC(=O)Nc1ccc(NC(=O)CCl)cc1 0.0669
CN(C)S(=O)(=O)c1ccccc1CNC(=O)CCl 0.0554
O=C(CCl)NCCc1cccc2ccccc12 0.0871
O=C(CCl)N(Cc1ccsc1)C1CC1 -0.456
Cc1cc(Cl)ccc1NC(=O)CCl -0.0914
O=C(CCl)N[C@H]1CCS(=O)(=O)c2ccccc21 -0.0969
Cc1ncc2c(n1)CCN(C(=O)CCl)C2 -0.161
O=C(CCl)N1CCCCCC1c1ncon1 (stereo not given) -0.087
O=C(CCl)NCCc1ccc(F)cc1 -0.0749
O=C(CCl)Nc1cccc(C(=O)N2CCSCC2)c1 -0.335
Cc1ncsc1CCNC(=O)CCl 0.518
CN1c2ccccc2C(NC(=O)CCl)CS1(=O)=O (stereo not given) -0.335
Cl.O=C(CCl)N1CCC(Cc2nccs2)C1 (stereo not given) -0.2
